According to PubChem BioAssay (Tox21):
Records with an inconclusive call do not appear. Active and inactive are the calls of the source. The call rests on the fitted dose curve; in most records, active means well fitted curve in the direction sought with a large enough effect in the repeat runs; inconclusive means weak or mixed curves; inactive means no such curve, though single readings can be large; an effect the other way counts as inactive or inconclusive.

Experiments:
[1] = qHTS RealTime-Glo MT Cell Viability Assay in HEK293 cells - 16 hour (AID 1224872); further: nearly all actives have a fitted effect of over 50% in size; further: potency means the concentration at half of the fitted maximal effect; on activity change, negative = cytotoxicity: top concentration of the series differs between compounds
Outline: (§1)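 Homogeneous bioluminescent viability format in HEK293 cells (600 cells/well). Following 5 h at 37 C/5% CO2, 23 nL compound was pintooled; the signal was measured repeatedly during 40 h incubation.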

[2] = qHTS RealTime-Glo MT Cell Viability Assay in HepG2 cells - 8 hour (AID 1224873); further: nearly all actives have a fitted effect of over 55% in size
Outline: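 HepG2 cells mixed with RealTime-Glo MT reagents (NanoLuc plus cell-permeant prosubstrate) were seeded at 600 cells/well, incubated 5 h at 37 C/5% CO2, then pinned with compounds in DMSO; nonlytic luminescence tracked viability during 40 h treatment.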

[3] = qHTS RealTime-Glo MT Cell Viability Assay in HEK293 cells - 40 hour (AID 1224874); conditions: RealTime-Glo luminescence; max response: active compounds read low; further: nearly all actives have a fitted effect of over 50% in size; further: potency means the concentration at half of the fitted maximal effect
Outline: (§2)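 Nonlytic bioluminescent viability monitoring. HEK293 at 600 cells/well with reagent; 5 h settle; compound transfer by pintool; plates held at 37 C and read at set time points.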

[4] = A CellTox Green Cytotoxicity Assay to monitor cytotoxicity in HepG2 cells - 16 hour (AID 1224876); further: nearly all actives have a fitted effect of over 45% in size
Outline: (§3)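 Real-time, homogeneous cytotoxicity readout: dead-cell DNA staining by CellTox Green in HepG2 monolayers, fluorescence measured at timed intervals up to 40 h of continuous compound exposure.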

[5] = qHTS RealTime-Glo MT Cell Viability Assay in HepG2 cells - 32 hour (AID 1224877); further: nearly all actives have a fitted effect of over 55% in size
Outline: (§4)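 Cell number in HepG2 cultures estimated from NanoLuc luminescence generated by metabolic reduction of a prosubstrate by living cells. The homogeneous, nonlytic format allowed repeated reads at 0, 8, 16, 24, 32 and 40 h of compound exposure.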

[6] = A CellTox Green Cytotoxicity Assay to monitor cytotoxicity in HepG2 cells - 24 hour (AID 1224878); further: nearly all actives have a fitted effect of over 45% in size; further: potency means the concentration at half of the fitted maximal effect
Outline: as §3

[7] = A CellTox Green Cytotoxicity Assay to monitor cytotoxicity in HepG2 cells - 40 hour (AID 1224879); further: nearly all actives have a fitted effect of over 40% in size; further: potency means the concentration at half of the fitted maximal effect
Outline: as §3

[8] = qHTS RealTime-Glo MT Cell Viability Assay in HEK293 cells - 0 hour (AID 1224880); further: top concentration of the series differs between compounds; nearly all actives have a fitted effect of over 45% in size
Outline: as §2

[9] = A CellTox Green Cytotoxicity Assay to monitor cytotoxicity in HepG2 cells - 0 hour (AID 1224882); further: nearly all actives have a fitted effect of over 35% in size
Outline: as §3

[10] = A CellTox Green Cytotoxicity Assay to monitor cytotoxicity in HepG2 cells - 32 hour (AID 1224883); further: nearly all actives have a fitted effect of over 50% in size; further: potency means the concentration at half of the fitted maximal effect
Outline: as §3

[11] = qHTS RealTime-Glo MT Cell Viability Assay in HepG2 cells - 16 hour (AID 1224885); further: nearly all actives have a fitted effect of over 50% in size
Outline: as §4

[12] = qHTS RealTime-Glo MT Cell Viability Assay in HEK293 cells - 24 hour (AID 1224886); further: nearly all actives have a fitted effect of over 50% in size; further: potency means the concentration at half of the fitted maximal effect; on activity change, negative = cytotoxicity: top concentration of the series differs between compounds
Outline: as §1

[13] = qHTS RealTime-Glo MT Cell Viability Assay in HEK293 cells - 8 hour (AID 1224887); further: nearly all actives have a fitted effect of over 50% in size; further: potency means the concentration at half of the fitted maximal effect; on activity change, negative = cytotoxicity: top concentration of the series differs between compounds
Outline: as §2

[14] = qHTS RealTime-Glo MT Cell Viability Assay in HepG2 cells - 0 hour (AID 1224889); further: nearly all actives have a fitted effect of over 50% in size
Outline: as §4

[15] = A CellTox Green Cytotoxicity Assay to monitor cytotoxicity in HepG2 cells - 8 hour (AID 1224890); further: nearly all actives have a fitted effect of over 45% in size
Outline: as §3

[16] = qHTS assay to identify small molecule antagonists of the estrogen receptor alpha (ER-alpha) signaling pathway using the BG1 cell line in the presence of 0.1 nM 17-beta-estradiol - cell viability counter screen (AID 1259241); further: nearly all actives have a fitted effect of over 40% in size; further: potency means the concentration at half of the fitted maximal effect
Outline: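 VM7Luc4E2 cells (endogenous full-length ER-alpha, 4xERE-luciferase), cultured 5 days in charcoal-stripped serum, exposed to compounds with 0.1 nM 17beta-estradiol (final) for 22 hr at 37C. Viability read in same wells as live-cell protease fluorescence after 30 min.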

[17] = A CellTox Green Cytotoxicity Assay to monitor cytotoxicity in HEK293 cells - 32 hour (AID 1224881); further: nearly all actives have a fitted effect of over 40% in size; further: potency means the concentration at half of the fitted maximal effect
Outline: (§5)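 Cytotoxicity was tracked continuously in HEK293 cells by a DNA-binding dye excluded from viable cells. Compounds were transferred in DMSO 5 h after seeding; fluorescence was recorded at intervals up to 40 h.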

[18] = A CellTox Green Cytotoxicity Assay to monitor cytotoxicity in HEK293 cells - 8 hour (AID 1224884); further: nearly all actives have a fitted effect of over 35% in size
Outline: as §5

[19] = A CellTox Green Cytotoxicity Assay to monitor cytotoxicity in HEK293 cells - 16 hour (AID 1224888); further: nearly all actives have a fitted effect of over 35% in size
Outline: as §5

[20] = A CellTox Green Cytotoxicity Assay to monitor cytotoxicity in HEK293 cells - 24 hour (AID 1224875)
Outline: as §5
On the % scale 0 is the no-effect control and ±100 the full control effect.

Nc1ccc(S(=O)(=O)O)c(N)c1
inactive: Potency [1] | Potency [2] | max response [3] -8.29% | Potency [4] | Potency [5] | Potency [6] | Potency [7] | Potency [8] | Potency [9] | Potency [10] | Potency [11] | Potency [12] | Potency [13] | Potency [14] | Potency [15] | Potency [16]

C1COCO1
inactive: Potency [1] | Potency [2] | max response [3] -1.05% | Potency [4] | Potency [5] | Potency [6] | Potency [7] | Potency [8] | Potency [17] | Potency [9] | Potency [10] | Potency [18] | Potency [11] | Potency [12] | Potency [13] | Potency [19] | Potency [14] | Potency [15] | Potency [16]

CCOCCn1c(C2CCN(CCc3ccc(C(C)(C)C(=O)O)cc3)CC2)nc2ccccc21
inactive: Potency [1] | Potency [2] | max response [3] 0.952% | Potency [20] | Potency [5] | Potency [8] | Potency [17] | Potency [9] | Potency [18] | Potency [11] | Potency [12] | Potency [13] | Potency [19] | Potency [14]

O=C(CCCN1CCC(O)(c2ccc(Br)cc2)CC1)c1ccc(F)cc1
inactive: Potency [2] | Potency [20] | Potency [8] | Potency [17] | Potency [9] | Potency [18] | Potency [11] | Potency [19] | Potency [14] | Potency [15] | Potency [16]
active: Potency [1] 9.52 µM | Potency [3] 10.7 µM | Potency [6] 23.9 µM | Potency [7] 23.9 µM | Potency [10] 26.8 µM | Potency [12] 10.7 µM | Potency [13] 8.49 µM

CO[Si](C)(OC)OC
inactive: Potency [1] | Potency [2] | max response [3] 2.67% | Potency [20] | Potency [5] | Potency [6] | Potency [8] | Potency [17] | Potency [9] | Potency [18] | Potency [11] | Potency [19] | Potency [14] | Potency [15]

CC(C)(C)CC(C)(C)c1ccc(OCCO)cc1
active: Potency [1] 6.88 µM | Potency [3] 4.87 µM | Potency [17] 54.6 µM | Potency [12] 5.46 µM | Potency [13] 7.72 µM | Potency [16] 54.2 µM
inactive: Potency [2] | Potency [4] | Potency [5] | Potency [6] | Potency [8] | Potency [9] | Potency [10] | Potency [11] | Potency [15]

N#C[C@@H]1C[C@@H]2C[C@@H]2N1C(=O)[C@@H](N)C12CC3CC(CC(O)(C3)C1)C2
inactive: Potency [1] | Potency [2] | max response [3] 10.4% | Potency [4] | Potency [5] | Potency [6] | Potency [7] | Potency [8] | Potency [17] | Potency [9] | Potency [10] | Potency [18] | Potency [11] | Potency [12] | Potency [13] | Potency [19] | Potency [14] | Potency [15] | Potency [16]

CCCCCCCCCCCCCCCCBr
inactive: activity change, negative = cytotoxicity [1] 6.53% [at 15.8 µM] | viability change, negative = cytotoxic [2] 2.68% [at 15.8 µM] | max response [3] 4.08% | cytotoxicity increase [4] -3.1% [at 15.8 µM] | activity change, negative = cytotoxic [5] 2.91% [at 15.8 µM] | cytotoxicity [6] -6.35% [at 15.8 µM] | cytotoxicity increase [7] -7.84% [at 15.8 µM] | activity change, negative = cytotoxicity [8] 6.45% [at 15.8 µM] | cytotoxicity increase [17] 0.813% [at 15.8 µM] | cytotoxicity [9] -3.37% [at 15.8 µM] | cytotoxicity increase [10] -8.22% [at 15.8 µM] | cytotoxicity increase [18] -1.67% [at 15.8 µM] | activity change, negative = cytotoxic [11] 2.39% [at 15.8 µM] | activity change, negative = cytotoxicity [12] 6% [at 15.8 µM] | activity change, negative = cytotoxicity [13] 3.99% [at 15.8 µM] | activity change [19] 2.24% [at 15.8 µM, active compounds read high] | activity change, negative = cytotoxicity [14] 6.9% [at 15.8 µM] | cytotoxicity increase [15] -4.5% [at 15.8 µM] | activity change, negative = cytotoxicity [16] 1.42% [at 19 µM]
